Data on 7 compounds can be found in PubChem BioAssay (Tox21).

SMILES strings stand for the structures. Records with an inconclusive call do not appear. The source made the active and inactive calls. Unless noted, calls come from the whole dose curve; as a rule, active = well fitted curve in the direction sought with a large enough effect in the repeat runs; inconclusive = weak or mixed curves; inactive = no such curve, though single readings can be large; an effect the other way counts as inactive or inconclusive.

Test [1] is described as follows: qHTS assay for small molecule agonists of the p53 signaling pathway (AID 651631; calls by dose curve; note: nearly all actives have a fitted effect of over 15% in size; note: potency is the fitted concentration of half-maximal effect). The method in brief: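 Quantitative high-throughput format: 4,000 p53RE-bla HCT-116 cells/well, 5 h pre-incubation, 16 h compound exposure at 37 °C, 2 h room-temperature substrate step, fluorescence intensity measured.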
On the technique in general: qHTS replaces the single test concentration by a dilution series.

Test [2] in a line: qHTS assay for small molecules that induce genotoxicity in human embryonic kidney cells expressing luciferase-tagged ATAD5 (AID 651632). Note: nearly all actives have a fitted effect of over 15% in size. The method in brief:
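Genotoxicity read-out via ATAD5-luciferase: HEK293T cells, 16 hr compound incubation at 37C, Amplite detection.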

A short description of test [3]: qHTS assay for small molecule agonists of the p53 signaling pathway - cell viability (AID 651633; calls by dose curve; note: nearly all actives have a fitted effect of over 30% in size; note: potency is the fitted concentration of half-maximal effect). The gist of the method:
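p53RE-bla cells were treated with compound for 16 hours at 37 C. Cytotoxicity was then measured as CellTiter-Glo luminescence after 30 min at room temperature.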

Test [4] can be described thus: qHTS assay for small molecules that induce genotoxicity in human embryonic kidney cells expressing luciferase-tagged ATAD5 - cell viability (AID 651634; calls by dose curve; note: nearly all actives have a fitted effect of over 25% in size; note: potency is the fitted concentration of half-maximal effect). The method in brief: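 Live-cell protease activity (CellTiter-Fluor, fluorescence) indicates viability. HEK293T cells with luciferase-tagged ATAD5; 15.5 hr compound treatment at 37C.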
Test [5] in a line: qHTS assay for small molecule disruptors of the mitochondrial membrane potential - cell viability (AID 720634; calls by dose curve;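 note: human HepG2 liver cancer cells; series mostly up to about 83 µM; nearly all actives have a fitted effect of over 20% in size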). The method in brief:
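Human hepatoma HepG2 cells were treated for 1 hr with test chemicals, then given m-MPI dye and CellTiter-Glo. Cell viability reflects luminescence proportional to cellular ATP.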

Test [6] can be described thus: qHTS assay for small molecule disruptors of the mitochondrial membrane potential (AID 720635). Note: potency is the fitted concentration of half-maximal effect. The gist of the method:
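HepG2 cells exposed to compound 1 hr at 37C, then Mito-MPS dye 30 min. Ratio read of aggregate (540/590 nm) versus monomer (490/535 nm) fluorescence.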

Test [7] is described as follows: qHTS assay to test for compound auto fluorescence at 590 nm (red) in HepG2 cells (AID 720674). The gist of the method:
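Fluorescence at 590 nm emission following 540 nm excitation was recorded from HepG2 wells one hour after compound transfer, with DMSO-only wells as vehicle and Rose Bengal sodium equivalency as the scale.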

The nature of test [8]: qHTS assay to test for compound auto fluorescence at 535 nm (green) in HepG2 cells (AID 720675).
The nature of test [9]: qHTS assay to test for compound auto fluorescence at 460 nm (blue) in HEK293 cells (AID 720678). The method in brief: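 Triamterene serves as the blue fluorophore standard. Compound signal at 405/460 nm is read in HEK293 wells (2,000 cells, 10% dialyzed FBS) after overnight treatment at 37C.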
Test [10] is described as follows: qHTS assay to test for compound auto fluorescence at 590 nm (red) in HEK293 cells (AID 720679). The method in brief:
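We plated HEK293 cells in 10% dialyzed FBS medium, let them adhere for 4-5 hr, then added 23 nL compound. Overnight at 37C and 5% CO2 preceded fluorescence measurement at 540/590nm.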

The nature of test [11]: qHTS assay to test for compound auto fluorescence at 535 nm (green) in HEK293 cells (AID 720680).
The nature of test [12]: qHTS assay to test for compound auto fluorescence at 460 nm (blue) in HEK293 cell free culture (AID 720681). The method in brief:
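Compounds were added to cell-free DMEM with 10% FBS and fluorescence read directly. The blue channel used 405 nm excitation and 460 nm emission, with triamterene as the reference fluorophore.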

The nature of test [13]: qHTS assay to test for compound auto fluorescence at 535 nm (green) in HEK293 cell free culture (AID 720682). The gist of the method:
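Measurement is a direct plate read of green fluorescence (485 nm in, 535 nm out) after compound addition to serum-supplemented DMEM lacking cells, with fluorescein used to express intensities.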

A short description of test [14]: qHTS assay to test for compound auto fluorescence at 590 nm (red) in HEK293 cell free culture (AID 720683). The gist of the method: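 Cell-free wells of DMEM with 10% FBS received compound, and intrinsic fluorescence was read at excitation/emission 540/590 nm. Values expressed as equivalence to Rose Bengal sodium.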
Test [15] is described as follows: qHTS assay to test for compound auto fluorescence at 590 nm (red) in HepG2 cell free culture (AID 720684). The gist of the method: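 Compounds are added to culture medium (MEM, 10% FBS) lacking cells, then fluorescence is read at excitation 540 nm, emission 590 nm, with Rose Bengal sodium as the equivalency standard.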
The nature of test [16]: qHTS assay to test for compound auto fluorescence at 460 nm (blue) in HepG2 cell free culture (AID 720685). The method in brief:
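Compound (23 nL) or DMSO pinned into cell-free MEM with 10% FBS; blue fluorescence read at 405/460 nm excitation/emission, expressed as auto-fluorescence equivalency to triamterene.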

Test [17] is described as follows: qHTS assay to test for compound auto fluorescence at 535 nm (green) in HepG2 cell free culture (AID 720686).
Test [18] is described as follows: qHTS assay to test for compound auto fluorescence at 460 nm (blue) in HepG2 cells (AID 720687). The method in brief: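 HepG2 cells in MEM with 10% FBS, attached overnight at 37 C, were exposed to compound or DMSO for 1 hr at 37 C, 5% CO2. Blue fluorescence was read at 405/460 nm, with triamterene as reference fluorophore.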
Test [19] addresses Glucocorticoid receptor (Homo sapiens) (UniProt P04150). The experiment in a line: qHTS assay to identify small molecule agonists of the glucocorticoid receptor (GR) signaling pathway (AID 720691; active = well fitted activation curve with a large enough effect in the signal ratio in the repeat runs, not every such curve was filed as active; the % refers to the signal ratio). The gist of the method: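 Beta-lactamase reporter activity, read as fluorescence intensity, was measured in GR-bla HeLa cells exposed to compounds for 18 h at 37 C and then loaded with LiveBLAzer B/G FRET substrate for 2 h at room temperature.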

Test [20] shares this target. The test is described as follows: qHTS assay to identify small molecule antagonists of the glucocorticoid receptor (GR) signaling pathway (AID 720692; active = well fitted inhibition curve with a large enough effect in the signal ratio in the repeat runs, not every such curve was filed as active; the % refers to the signal ratio; note: potency is the fitted concentration of half-maximal effect). The gist of the method:
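Fluorescence from cleaved LiveBLAzer B/G FRET substrate reports GRE-driven beta-lactamase in HeLa cells; compounds are tested against 5 nM dexamethasone (final) over 18 h at 37 C, substrate incubation 2 h at room temperature.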

Chain of Glucocorticoid receptor (Homo sapiens) (P04150 whole entry, looked up): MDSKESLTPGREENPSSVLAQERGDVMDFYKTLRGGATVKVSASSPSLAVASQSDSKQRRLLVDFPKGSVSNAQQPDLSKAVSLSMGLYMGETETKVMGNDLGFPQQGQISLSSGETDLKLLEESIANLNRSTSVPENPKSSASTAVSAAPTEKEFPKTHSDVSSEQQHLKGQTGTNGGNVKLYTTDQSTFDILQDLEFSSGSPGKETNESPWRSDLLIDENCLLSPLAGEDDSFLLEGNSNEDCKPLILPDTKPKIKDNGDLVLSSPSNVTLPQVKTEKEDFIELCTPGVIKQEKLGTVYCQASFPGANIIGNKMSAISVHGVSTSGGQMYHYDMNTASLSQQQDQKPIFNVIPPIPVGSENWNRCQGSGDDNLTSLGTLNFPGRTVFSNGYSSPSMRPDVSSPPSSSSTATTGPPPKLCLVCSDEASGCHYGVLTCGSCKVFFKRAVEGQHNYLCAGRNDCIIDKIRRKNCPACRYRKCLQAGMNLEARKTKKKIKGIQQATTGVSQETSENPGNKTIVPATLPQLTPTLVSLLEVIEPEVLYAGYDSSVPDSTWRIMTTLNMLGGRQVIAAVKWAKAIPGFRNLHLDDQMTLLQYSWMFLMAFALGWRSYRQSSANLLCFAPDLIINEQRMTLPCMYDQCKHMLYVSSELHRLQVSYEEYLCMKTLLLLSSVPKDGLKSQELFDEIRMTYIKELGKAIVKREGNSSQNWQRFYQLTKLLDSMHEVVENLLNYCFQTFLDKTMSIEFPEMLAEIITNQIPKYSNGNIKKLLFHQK

For `CCOC(=O)/C=C/C(=O)OCC`, the Potency result in [1], in test [2], in test [3], in [4], in test [5] and in test [6] was “inactive” in each case. Also, the Potency entry in test [9], in test [12], in [16], in test [18], in test [19] and in test [20] was “inactive” in each case. For the same compound, the call in [7], in test [8], in test [10], in test [11], in test [13] and in test [14] was inactive. Also, the compound was classed as inactive in test [15] and in test [17].

Consider `CCOC(=O)c1ccccc1C(=C1C=C(Br)C(=O)C(Br)=C1)c1cc(Br)c(O)c(Br)c1`, for which the Potency is 7.24 µM (active) in test [1]; 7.24 µM (active) in test [3]; 40.7 µM (active) in test [4]; 20.4 µM (active) in test [6]; 4.61 µM (active) in test [20]. In addition, the Potency entry in test [2], in test [5], in test [9], in test [12], in test [16] and in test [18] was “inactive” each time. The result in [7], in [8], in test [10], in test [11], in [13] and in [14] was inactive. Further, the outcome in test [15] and in test [17] was inactive.

Turning to `O=c1[nH]ncc2ccccc12`, the Potency entry in test [1], in [2], in test [3], in test [4], in test [5] and in test [6] was “inactive” throughout. In addition, the Potency result in [9], in test [12], in test [16], in [18], in test [19] and in test [20] was “inactive” in each case. The call in test [7], in test [8], in [10], in [11], in [13] and in [15] was inactive. In addition, in test [17], the call was inactive.

In the case of `NC(=O)c1ccncc1`, the Potency entry in test [1], in [2], in [3], in [4], in [5] and in test [6] was “inactive” throughout. The Potency entry in test [9], in test [12], in test [16], in test [18], in test [19] and in test [20] was “inactive” throughout. Further, the call in test [7], in test [8], in [10], in test [11], in test [13] and in [14] was inactive. Moreover, the compound was called inactive in [15] and in test [17].

With `CC(CO)CO`, the Potency entry in [1], in [2], in test [3], in [4], in test [5] and in test [6] was “inactive” in each case. The Potency entry in test [9], in test [12], in test [16], in test [18], in test [19] and in test [20] was “inactive” in each case. Further, the outcome in test [7], in test [8], in [10], in [11], in test [13] and in test [14] was inactive. For the same compound, the compound was classed as inactive in test [15] and in test [17].

In the case of `CCOC(=O)c1ccc(I)cc1`, the Potency entry in test [1], in [2], in test [3], in [4], in test [5] and in test [6] was “inactive” in each case. In addition, the Potency result in test [9], in [12], in test [16] and in test [18] was “inactive” in each case. Also, the result in test [7], in test [8], in [11], in test [14], in [15] and in [17] was inactive.

For the compound `O=C(O)C[C@H](NC(=O)OCc1ccccc1)C(=O)O`, the Potency entry in test [1], in test [2], in test [3], in test [4], in [5] and in test [6] was “inactive” throughout. Also, the Potency result in [9], in [12], in test [16], in [18], in test [19] and in test [20] was “inactive” in each case. Besides, the result in test [7], in test [10], in [11], in test [14], in test [15] and in test [17] was inactive.
